Measured values reported in PubChem BioAssay (NCATS).
Inconclusive results are not listed. Active and inactive are the calls of the source. Calls follow the shape of the dose curve; as a rule, active = well fitted inhibition curve with a large enough effect; inconclusive = small, poorly fitted or top-dose-only effect; inactive = flat fitted curve, though single readings scatter.

How the values were obtained:
[1] = tested on: CRL-7250; test: Cytotoxic Profiling of Annotated Libraries Using Quantitative High-Throughput Screening (AID 1296008); conditions: Five cell lines viability, CellTiter-Glo ATP luminescence, 48-72 h; max response: active compounds read low; as to max response: % is scaled to controls: 0 for no effect and ±100 for the full control effect
In short: (§1)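 Compounds were pin-transferred onto cells and incubated 48 or 72 hr at 37 degree Celsius, 95% humidity. CellTiter-Glo was added, plates sat 10 min at room temperature, then ATP-coupled luminescence was imaged as the viability read-out.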

[2] = tested on: HaCat; test: as above; conditions: Five cell lines viability, CellTiter-Glo ATP luminescence, 48-72 h; max response: active compounds read low
In short: as §1

[3] = tested on: KB-3-1; test: as above; conditions: Five cell lines viability, CellTiter-Glo ATP luminescence, 48-72 h; max response: active compounds read low
In short: as §1

[4] = tested on: NIH3T3; test: as above; conditions: Five cell lines viability, CellTiter-Glo ATP luminescence, 48-72 h; max response: active compounds read low
In short: as §1

[5] = tested on: HACAT; test: qHTS assay to identify novel small-molecules to repurpose for Merkel cell carcinoma treatment (AID 1296009); conditions: MCC and control cell lines, CellTiter-Glo viability, 72 h; at 44.8 µM (top of the series) unless noted
In short: (§2)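 Luminescence from CellTiter-Glo, read 10 min after addition at room temperature, reported viability following a 72 hr, 37 degree celsius treatment with NPC or MIPE compounds in titration; values normalized to plate controls.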

[6] = tested on: MCC-26; test: as above; conditions: MCC and control cell lines, CellTiter-Glo viability, 72 h
In short: as §2
Also: nearly all actives have a fitted effect of over 60% in size.
Potency is read from the fitted curve at half-maximal effect.

Fc1ccc(N2CCN(CCC3OCCc4ccccc43)CC2)cc1 (configuration not stated)
inactive: max response [1] -11.3% | outcome [2] | max response [3] -21.6% | max response [4] -0.639% | outcome [5]

CCn1c(=O)n([C@H]2CCCN(c3nccc(-c4cc5ccccc5o4)n3)C2)c2ccccc21
inactive: outcome [1] | outcome [2] | max response [3] -9.5% | outcome [4] | outcome [5]

C=C1C(=O)OC2/C=C(\CO)CC/C=C(\C=O)C(O)C(OC(=O)C(C)CC)C12 (configuration not stated)
inactive: max response [1] 0.0349% | outcome [2] | outcome [3] | outcome [5]

CCOc1nc(NC(=O)Cc2cc(OC)ccc2OC)cc(N)c1C#N
inactive: max response [1] -9.74% | outcome [2] | max response [3] 7.15% | outcome [5]

Cc1ccccc1CN1CCn2c1nc1c(c2=O)CN(Cc2ccccc2)CC1
inactive: max response [1] 1.02% | outcome [2] | max response [3] -11.6% | outcome [5]

CN1CC2CN(c3ccc4oc5ccccc5c(=O)c4c3)CC2C1 (configuration not stated)
inactive: max response [1] -0.983% | outcome [2] | max response [3] -11.6% | max response [4] -10.4% | outcome [5] inactive [at 17.4 µM]

CC[C@H](C)/C=C(C)/C=C/C1=CC2=CC(=O)[C@]3(C)OC(=O)[C@@H](C(C)=O)[C@@H]3C2=CO1
inactive: max response [1] -1.79% | outcome [2] | max response [3] 4.01% | max response [4] -1.49% | outcome [5]

Cc1cc(CS(=O)(=O)c2ccccc2)cc(OCc2ccc(CN3CCCC3CO)cc2)c1 (configuration not stated)
inactive: max response [1] 4.21% | outcome [2] | max response [3] -16.6% | outcome [5]

Cc1csc(N(C(=O)CSc2ccc(-c3ccccc3)nn2)C2CC2)n1
inactive: max response [1] -10.7% | outcome [2] | max response [3] -2.9% | outcome [5]

COc1ccc2c(c1O[C@H]1CCNC1)CCC2
inactive: max response [1] -1.86% | outcome [2] | max response [3] -7.28% | outcome [4] | outcome [5]

O=C(Nc1cccnc1)c1cc(-c2ccnc(F)c2)ccc1OCc1ccccc1
inactive: max response [1] -1.07% | outcome [2] | max response [3] 6.84% | max response [4] 4.92% | outcome [5]

CN[C@H]1CC[C@@H](c2ccc(Cl)c(Cl)c2)c2ccccc21
active: Potency [1] 3.76 µM | Potency [2] 15 µM | Potency [4] 11.9 µM | Potency [6] 26.6 µM
inactive: max response [3] -11.2%

CCN(CC)CCCCCCNc1cc(OC)cc2c(C)ccnc12
inactive: max response [1] -13.4% | outcome [2] | max response [3] -5.11% | outcome [5]

O=C(O)CSc1cc(NS(=O)(=O)c2ccc(Br)cc2)c2ccccc2c1O
inactive: outcome [2] | outcome [5]
active: Potency [1] 23.1 µM | Potency [3] 18.4 µM

Cc1[nH]c2ccccc2c1CCNC(=O)c1cccs1
inactive: max response [1] -14.1% | outcome [2] | outcome [3] | max response [4] 0.258% | outcome [5]

CN1CCN(C2=Nc3ccccc3Nc3ccc(OS(=O)(=O)C(F)(F)F)cc32)CC1
inactive: outcome [1] | outcome [2] | max response [3] -4.68% | outcome [4] | outcome [5]

CCC(C)CNCC(=O)N1CCC2SC=CC2C1COc1cccc(C)c1 (configuration not stated)
inactive: max response [1] -4.73% | max response [2] 3.39% | max response [4] -20.9%

Cc1c(NC(=O)c2cc3c(s2)CCCC3)cccc1-c1cn(C)c(=O)c(Nc2ccc(C3C(=O)N(C)CCN3C)cc2)n1 (configuration not stated)
inactive: max response [1] -5.13% | outcome [2] | outcome [3] | outcome [5]

O=C(NCC1(c2nc(-c3ccccc3)cs2)CCOCC1)c1cccc(-c2noc(C(F)(F)F)n2)c1
inactive: max response [1] -0.2% | outcome [2] | max response [3] -10.2% | outcome [5]

COc1ccc(S(=O)(=O)Nc2c(C)cc(C)cc2C)cc1
inactive: outcome [1] | max response [2] -0.296% | max response [4] 0.769%

Cc1cc(C)c(S(=O)(=O)n2cc(C)cc2C)c(C)c1
inactive: max response [1] -3.09% | outcome [2] | max response [3] 2.85% | outcome [4] | outcome [5]

C=C1C(OC2OC(CO)C(O)C(O)C2O)CC2C(C)(C)C(O)CCC2(C)C1CC/C(C)=C\COC(=O)CC(=O)O (configuration not stated)
inactive: max response [1] -0.672% | outcome [2] | outcome [3] | max response [4] 3.9% | outcome [5] inactive [at 17.4 µM]

C=C1C(=O)OC2CC(C)C(CCC(C)=O)=CCC12 (configuration not stated)
inactive: max response [1] -28.7% | outcome [2] | max response [3] -13.7% | outcome [5]

O=C(OC1CN2CCC1CC2)N1CCc2ccccc2C1c1ccccc1 (configuration not stated)
inactive: max response [1] 0.185% | outcome [2] | max response [3] -9.02% | outcome [5]

CN(C)c1cccc(Oc2cnc(Nc3cccc(O)c3)nc2)c1
inactive: max response [1] 4.02% | outcome [2] | outcome [3] | outcome [5]

C=C1C(=O)O[C@@H]2/C=C(\C)CC/C=C(/C=O)[C@H](OC)[C@@H](OC(=O)C(C)C)[C@@H]12
inactive: max response [1] 2.09% | outcome [2] | outcome [3] | outcome [5]

CCOc1cccc(NC(=O)c2ccc(N3CCCC3)c(C(F)(F)F)c2)c1
inactive: max response [1] -10.4% | outcome [2] | max response [3] -0.259% | outcome [5]
